Several values for one entry are separate records, joined by “and”; a condition that tells them apart may be missing. Identical values can stand only once. Activity calls are given as the source filed them.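 Rule for the calls, unless noted: active = mean z-score across replicates of 1.96 or higher in either the MELAS or the Rieske mutant cell line; inactive = the rest.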
Key:
[1] = hESC survival regulators, cell-based (AID 493140; call rule not given here;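 note: cells exposed to compounds for four days before counting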); details: human embryonic stem cell survival screen; stronger effect = higher value
[2] = liver-stage malaria parasite growth inhibition, primary screen, cell-based, HepG2, luciferase luminescence, HepG2 viability (AID 624349; in the data active = parasite load remaining mostly below about 12%, no sharp cut-off; inactive = mostly above about 10%;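 note: 100% = mean of DMSO negative control wells on the same plate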); details: P. berghei liver stage in HepG2, luciferase luminescence, concentration not given here; parasite load remaining: stronger effect = lower value; viability: measured here: HepG2 viability without parasites
[3] = stimulators of nuclear beta-catenin in C2C12, primary screen, imaging, WNT3A-conditioned medium, mouse C2C12, NPC library (AID 1117326; in the data active = nuclear beta-catenin stimulation mostly above about 4.2%, no sharp cut-off; inactive = mostly below about 10%); details: stronger effect = higher value
[4] = stimulators of insulin release from INS-1E, primary screen, cell-based, 5 mM glucose, NPC library (AID 1117329;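 active = compound raises insulin release from rat beta cells at 5 mM glucose, no numeric limit stated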); details: rat INS-1E insulin secretion, at 10 µM, stronger effect = higher value
[5] = growth inhibition of GSK3B-pretreated HCT116 cells – cell-based, CellTiter-Glo, 0.2 to 20 µM (AID 1117336;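 active = compounds lowering colon cancer cell viability after pretreatment blocking the GSK3B kinase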); details: HCT116 viability after GSK3B inhibitor, at 20 µM, stronger effect = higher value
[6] = inhibition of endothelial tube formation, primary screen, imaging, VEGF stimulated, CD31 staining, tube area, NPC library (AID 1117340;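 active = compound that reduces growth-factor-driven endothelial tube area in a mixed cell culture, no cutoff stated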); details: VEGF-stimulated ADSC/ECFC co-culture, at 10 µM, stronger effect = higher value
[7] = glucagon-like peptide 1 release enhancers, primary assay, NCI-H716 cell line, NPC library (AID 1117341;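 active = compound raises GLP1 secretion from the human gut endocrine cells, with no numeric limit stated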); details: NCI-H716 cells, at 10 µM, stronger effect = higher value
[8] = HCT116 colon cancer cell growth inhibition, primary screen, CellTiter-Glo luminescence, NPC library (AID 1117342;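 active = compounds that lower survival of HCT116 colon cancer cells in the luminescence readout, no numeric limit stated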); details: at 20 µM (top of the series)
[9] = CellTiter-Glo luminescent readout of SW480 viability loss, NPC library primary (AID 1117343;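 active = compounds that lower viability of the colon cancer cells in the luminescence readout, with no numeric limit stated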); details: CellTiter-Glo luminescence; at 20 µM (top of the series) unless noted
[10] = decreased DLD-1 cellular survival, CellTiter-Glo luminescent readout, NPC compound collection, primary HTS (AID 1117346;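 active = compounds that lower survival of DLD-1 colon cancer cells in the luminescence readout, no cutoff given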); details: DLD-1 viability, CellTiter-Glo luminescence; at 20 µM (top of the series)
[11] = differential killing of epithelial or mesenchymal cells, primary screen, imaging, PC-3E GFP, TEM4-18 mCherry, co-culture (AID 1345086;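 active = compounds killing one labelled cell type while sparing the other, by normalised counts and ratio limits, not self-fluorescent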;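 for all read-outs here: cells exposed to compound for 72 h before imaging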;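 for red/green cell ratio (normalised): normalised mesenchymal count divided by normalised epithelial count so high means epithelial killing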); details: imaging cell counts, at 1 µM; for red/green cell ratio (normalised): actives lie on both sides, counts scaled to control wells, 1 = unselective
[12] = survival rescue of mitochondrial mutant cells in low glucose, primary screen, MELAS cybrids, Rieske KO mouse fibroblasts, CellTiter-Glo (AID 1508586);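 note: z relative to plate mean and SD of compound and empty wells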
[13] = target: NAD(+) hydrolase SARM1 (Homo sapiens) (UniProt Q6SZW1); test: SARM1 TIR NADase inhibitors, cell lysate, NAD-Glo luminescence (AID 1508614;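 active = compound whose remaining NAD level is above about 45 nM, limit read from the data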;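 note: higher remaining NAD means stronger inhibition of SARM1 NADase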); details: SAM-TIR HEK293T lysate NADase, at 1 µM, stronger effect = higher value
Chain of NAD(+) hydrolase SARM1 (Homo sapiens) (Q6SZW1 whole entry, looked up): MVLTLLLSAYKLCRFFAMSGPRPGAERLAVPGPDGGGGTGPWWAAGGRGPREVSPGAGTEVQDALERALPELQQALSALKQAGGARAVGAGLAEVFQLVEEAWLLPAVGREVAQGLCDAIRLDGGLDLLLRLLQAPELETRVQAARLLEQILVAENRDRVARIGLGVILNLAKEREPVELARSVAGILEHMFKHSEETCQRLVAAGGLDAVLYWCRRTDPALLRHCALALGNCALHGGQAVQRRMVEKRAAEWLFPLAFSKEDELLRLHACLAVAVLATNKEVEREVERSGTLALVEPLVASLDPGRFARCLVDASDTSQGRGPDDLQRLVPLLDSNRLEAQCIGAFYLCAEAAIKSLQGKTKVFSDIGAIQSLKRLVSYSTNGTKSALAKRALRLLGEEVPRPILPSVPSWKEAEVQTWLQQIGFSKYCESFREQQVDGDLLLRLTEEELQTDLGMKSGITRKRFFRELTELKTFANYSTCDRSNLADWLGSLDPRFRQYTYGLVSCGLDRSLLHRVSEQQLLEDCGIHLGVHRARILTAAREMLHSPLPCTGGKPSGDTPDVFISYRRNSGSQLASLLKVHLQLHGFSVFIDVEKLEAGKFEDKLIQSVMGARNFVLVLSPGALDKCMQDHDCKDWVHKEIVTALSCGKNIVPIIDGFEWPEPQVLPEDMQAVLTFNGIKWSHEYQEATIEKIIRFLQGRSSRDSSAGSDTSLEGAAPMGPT

[14] = LFS_MB_P medulloblastoma growth inhibition, cell-based, chromothripsis tumors, cisplatin or BGB combos (AID 1671449; in the data active = inhibition above about 80%;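 note: cells exposed for 96 hours; 0% = vehicle DMSO and 100% = killing by high DMSO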); details: LFS_MB_P medulloblastoma cells
[15] = HDN33 neuroblastoma growth inhibition, cell-based, chromothripsis tumors, cisplatin or BGB combos (AID 1671450; in the data active = inhibition above about 80%;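 note: cells exposed to compound for four days; 0% = vehicle DMSO and 100% = cell killing by high DMSO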); details: HDN33 neuroblastoma cells, stronger effect = higher value
[16] = ICB984 medulloblastoma cell growth inhibition, synergistic combos for chromothripsis tumors, cisplatin or BGB combos (AID 1671451; call rule not given here;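 note: cells exposed for 96 hours before readout; 0% = vehicle DMSO and 100% = killing by high DMSO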); details: ICB984 medulloblastoma cells, drug combinations, stronger effect = higher value
[17] = HTB85 osteosarcoma cell growth inhibition, synergistic combos for chromothripsis tumors, BGB or cisplatin IC20 combos (AID 1671453; in the data active = inhibition above about 80%;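 note: cells exposed for 96 hours before readout; 0% = vehicle DMSO and 100% = high DMSO killing control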); details: HTB85 osteosarcoma cells, drug combinations, stronger effect = higher value
[18] = MDA-MB-436 breast carcinoma cell growth inhibition, synergistic combos for chromothripsis tumors, BGB or cisplatin combos (AID 1671458; call rule not given here;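 note: cells exposed for 96 hours; 0% = vehicle DMSO and 100% = killing by high DMSO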); details: MDA-MB-436 breast carcinoma growth inhibition, drug combinations, stronger effect = higher value
[19] = sensitizers of A549 cells to miR-34 induction, primary screen, imaging, A549 dox-inducible miR-34, nuclei and caspase counts (AID 1347080;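 active = compounds whose cell count with miR-34 switched on is under 0.7 times the count with it off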); details: A549 miR-34 inducible, Hoechst nuclei count, 48 h
[20] = measured here: epithelial PC-3E GFP cell survival
[21] = measured here: mesenchymal TEM4-18 mCherry cell survival
[22] = MELAS cybrid survival, CellTiter-Glo 48 h, stronger effect = higher value
[23] = Rieske KO mouse fibroblast survival, CellTiter-Glo 72 h
[24] = stronger effect = lower value, cell number ratio, induced over uninduced
[25] = measured here: relative caspase fold change +Dox/-Dox
[26] = measured here: total cells with miR-34 induction, stronger effect = lower value
[27] = measured here: total cells without miR-34 induction

In the case of N=C(N=C(N)N)N1CCOCC1, the survival [1] is reported as 19.5 (inactive), the parasite load remaining [2] is reported as 19.9% (inactive) and 108% (inactive) and 72.1% (inactive) and the viability [2] is reported as 51% and 98% and 255%. The nuclear beta-catenin stimulation ([3]; at 10 µM) was 1.2% (inactive), the nuclear beta-catenin stimulation ([3]; stimulation, at 2 µM) was 1.4% and the insulin secretion stimulation [4] was -2.5% (inactive). The viability decrease [5] was -5.75% (inactive), the tube area decrease [6] was 4.5% (inactive) and the GLP1 secretion stimulation [7] was 1.9% (inactive). The inhibition of viability [8] was 14.6% (inactive), the viability decrease (inhibition) [9] was 34.4% (inactive) and the viability decrease (inhibition) [10] was 4.15% (inactive). The red/green cell ratio (normalised) [11] was 0.95 (inactive), the normalised cell number [11, 20] was 0.9 and the normalised cell number [11, 21] was 0.86. The z-score [12, 22] was -0.354 (inactive) and -0.415 (inactive) and 0.363 (inactive), the z-score [12, 23] was 0.794 and 0.165 and 0.626 and the remaining NAD [13] was 10 nM (inactive). For the same compound, the inhibition ([14]; at 0.5 µM, stronger effect = higher value) was 0.66% (inactive), the inhibition ([14]; measured here: combination with BGB IC20, at 0.005 µM) was 31.7% and the inhibition ([14]; measured here: combination with BGB IC40, at 0.005 µM) was -13.4%. For the same compound, the inhibition ([14]; measured here: combination with BGB IC40, at 0.05 µM) was -9.47%, the inhibition ([14]; measured here: combination with cisplatin, at 0.5 µM, stronger effect = higher value) was 66.2% and the inhibition ([14]; measured here: combination with cisplatin, at 5 µM, stronger effect = higher value) was -1.14%. The inhibition ([15]; BGB combo, at 5 µM) was 12.3%, the inhibition ([15]; at 0.5 µM) was -2.43% (inactive) and the inhibition ([15]; cisplatin combo, at 5 µM) was 9.3%. For the same compound, the inhibition ([15]; measured here: with BGB IC20 combination, at 0.5 µM) was -2.61%, the inhibition ([15]; measured here: with cisplatin IC20 combination, at 0.5 µM) was -1.22% and the inhibition ([15]; single agent, at 5 µM) was 6.99%. It also gave an inhibition ([16]; BGB IC20 combo, at 0.005 µM) of 3.73%, an inhibition ([16]; BGB IC40 combo, at 0.005 µM) of -7.45% and an inhibition ([16]; BGB IC40 combo, at 0.05 µM) of -3.82%. The inhibition ([16]; at 0.5 µM) was -14.1% (inactive), the inhibition ([16]; cisplatin combo, at 0.05 µM) was -6.72% and the inhibition ([16]; cisplatin combo, at 0.5 µM) was -17.9%. The inhibition ([16]; cisplatin combo, at 5 µM) was -29%, the inhibition ([16]; measured here: 5 uM single agent, at 5 µM) was -1.94% and the inhibition ([17]; at 0.5 µM) was -5.39% (inactive). The inhibition ([17]; measured here: with BGB IC20, at 0.5 µM) was 1.31%, the inhibition ([17]; measured here: with BGB IC20, at 5 µM) was -31% and the inhibition ([17]; measured here: with cisplatin IC20, at 0.5 µM) was -27.9%. For the same compound, the inhibition ([17]; measured here: with cisplatin IC20, at 5 µM) was -17.8%, the inhibition ([17]; single agent, at 5 µM) was -7.35% and the inhibition ([18]; at 0.5 µM) was -3.31% (inactive). It also gave an inhibition ([18]; measured here: BGB combination, at 0.5 µM) of -4.36%, an inhibition ([18]; measured here: BGB combination, at 5 µM) of -6.45% and an inhibition ([18]; measured here: cisplatin combination, at 0.5 µM) of -3.15%. It also gave an inhibition ([18]; measured here: cisplatin combination, at 5 µM) of -8.98%.

With Nc1cc(C(Cl)=C(Cl)Cl)c(S(N)(=O)=O)cc1S(N)(=O)=O the survival [1] was 8.08 (inactive), the parasite load remaining [2] was 69.8% (inactive) and 78.4% (inactive) and 58% (inactive) and the viability [2] was 125% and 85.5% and 102%. The nuclear beta-catenin stimulation ([3]; at 10 µM) was 3.8% (inactive), the nuclear beta-catenin stimulation ([3]; stimulation, at 2 µM) was 4.2% and the insulin secretion stimulation [4] was 1.4% (inactive). The viability decrease [5] was 19% (inactive), the tube area decrease [6] was 7% (inactive) and the GLP1 secretion stimulation [7] was 12.7% (inactive). The inhibition of viability [8] was -3.03% (inactive), the viability decrease (inhibition) [9] was -22% (inactive) and the viability decrease (inhibition) [10] was 4.8% (inactive). For the same compound, the red/green cell ratio (normalised) [11] was 0.84 (inactive), the normalised cell number [11, 20] was 1.14 and the normalised cell number [11, 21] was 0.96. The fold change [19, 24] was 0.893 (inactive) and 0.936 (inactive) and 0.859 (inactive), the fold change [19, 25] was 1.43 and 0.803 and 4.71 and the cell count [19, 26] was 8790 and 9570 and 11100. The cell count [19, 27] was 9850 and 10200 and 12900, the z-score [12, 22] was -0.253 (inactive) and -0.139 (inactive) and the z-score [12, 23] was 0.393 and 0.0455. The remaining NAD [13] was 10 nM (inactive).

For CC(S)C(=O)NCC(=O)O (stereo not given), the nuclear beta-catenin stimulation ([3]; at 10 µM) was -0.5% (inactive), the nuclear beta-catenin stimulation ([3]; stimulation, at 2 µM) was 0.7% and the insulin secretion stimulation [4] was -0.8% (inactive). For the same compound, the viability decrease [5] was -7.03% (inactive), the tube area decrease [6] was 17.7% (inactive) and the GLP1 secretion stimulation [7] was -1.7% (inactive). For the same compound, the inhibition of viability [8] was -7.95% (inactive), the viability decrease (inhibition) [9] was 46.8% (inactive) and the viability decrease (inhibition) [10] was 0.37% (inactive). The red/green cell ratio (normalised) [11] was 0.9 (inactive), the normalised cell number [11, 20] was 1.06 and the normalised cell number [11, 21] was 0.94. For the same compound, the fold change [19, 24] was 0.956 (inactive) and 0.886 (inactive), the fold change [19, 25] was 0.809 and 0.891 and the cell count [19, 26] was 8410 and 8420. The cell count [19, 27] was 8800 and 9500, the z-score [12, 22] was -0.286 (inactive) and the z-score [12, 23] was 0.558. The remaining NAD [13] was 10 nM (inactive).

Reference: PubChem BioAssay
